Test results reported in PubChem BioAssay AID1159580 (chemical genetic matrix, 2015).
Where “and” joins values, the source holds several entries; their conditions need not be identical. Equal values may be shown once. About 2,000 (36%) of roughly 5,500 compounds were called active. Inconclusive results (about 18%) are left out. Cut-off read from the data, not from the text of the source: active = normalized growth mostly below about 0.91 (no sharp cut-off); inconclusive = no clear call, values can overlap the other calls; inactive = mostly above about 0.92. The list shows a part of the results.

Experiment: chemical genetic growth profiling, strain panel (AID 1159580);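 note: tested at 20 µM; growth read once vehicle control cultures reached saturation at 30 °C; 1 = growth at the plate median or of vehicle wells; lower values mean less growth of the strain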
Details: growth OD

Measured: normalized growth

N=c1nc(N2CCCCC2)cc(N)n1O
inactive: S. cerevisiae deletion strains, locus YJR075W, strain HOC1, hits give low values 1 | S. cerevisiae deletion strains, locus YKL009W, strain mrt4, hits give low values 0.948 | S. cerevisiae deletion strains, locus YKL068W, hits give low values 0.993 | S. cerevisiae deletion strains, locus YKL085W, strain MDH1 (second series), hits give low values 0.995 | S. cerevisiae deletion strains, locus YKL085W, strain MDH1, hits give low values 0.995 | S. cerevisiae deletion strains, locus YKL160W, strain elf1, hits give low values 0.969 | S. cerevisiae deletion strains, locus YKL190W, strain CNB1, hits give low values 0.996 | S. cerevisiae deletion strains, locus YKR001C, strain vps1, hits give low values 0.995 | S. cerevisiae deletion strains, locus YKR026C, strain gcn3, hits give low values 0.997 | S. cerevisiae deletion strains, locus YKR091W, strain srl3, hits give low values 0.977 | S. cerevisiae deletion strains, locus YLL001W, strain dnm1, hits give low values 0.932 | S. cerevisiae deletion strains, locus YLL026W, hits give low values 0.985 | S. cerevisiae deletion strains, locus YLL041C, strain sdh2, hits give low values 0.99 | S. cerevisiae deletion strains, locus YLR027C, strain aat2, hits give low values 1.01 | S. cerevisiae deletion strains, locus YLR039C, strain RIC1, hits give low values 0.976 | S. cerevisiae deletion strains, locus YLR058C, strain SHM2, hits give low values 0.97 | S. cerevisiae deletion strains, locus YLR102C, strain apc9, hits give low values 0.981 | S. cerevisiae deletion strains, locus YLR113W, strain HOG1, hits give low values 0.984 | S. cerevisiae deletion strains, locus YLR221C, strain rsa3, hits give low values 0.948 | S. cerevisiae deletion strains, locus YLR258W, strain gsy2, hits give low values 0.998 | S. cerevisiae deletion strains, locus YLR262C, strain YPT6 (second series), hits give low values 0.989 | S. cerevisiae deletion strains, locus YLR262C, strain YPT6, hits give low values 0.903 | S. cerevisiae deletion strains, locus YLR268W, strain sec22, hits give low values 1.08 | S. cerevisiae deletion strains, locus YLR320W, strain mms22, hits give low values 0.96 | S. cerevisiae deletion strains, locus YLR330W, strain CHS5, hits give low values 0.979 | S. cerevisiae deletion strains, locus YLR342W, strain FKS1 (second series), hits give low values 0.98 | S. cerevisiae deletion strains, locus YLR342W, strain FKS1, hits give low values 0.985 | S. cerevisiae deletion strains, locus YLR357W, strain rsc2, hits give low values 0.996 | S. cerevisiae deletion strains, locus YLR370C, strain arc18, hits give low values 0.982 | S. cerevisiae deletion strains, locus YLR371W, strain rom2, hits give low values 0.95 | S. cerevisiae deletion strains, locus YLR384C, strain iki3, hits give low values 0.987 | S. cerevisiae deletion strains, locus YLR418C, strain cdc73, hits give low values 0.994 | S. cerevisiae deletion strains, locus YML016C, strain PPZ1, hits give low values 0.973 | S. cerevisiae deletion strains, locus YML032C, strain rad52, hits give low values 0.998 | S. cerevisiae deletion strains, locus YML120C, strain ndi1, hits give low values 0.959 | S. cerevisiae deletion strains, locus YML124C, strain tub3, hits give low values 0.98 | S. cerevisiae deletion strains, locus YMR058W, strain fet3, hits give low values 0.986 | S. cerevisiae deletion strains, locus YMR078C, strain ctf18, hits give low values 0.979 | S. cerevisiae deletion strains, locus YMR125W, strain sto1, hits give low values 0.978 | S. cerevisiae deletion strains, locus YMR129W, hits give low values 0.99 | S. cerevisiae deletion strains, locus YMR205C, strain PFK2, hits give low values 0.947 | S. cerevisiae deletion strains, locus YMR223W, strain ubp8, hits give low values 0.945 | S. cerevisiae deletion strains, locus YMR231W, strain pep5, hits give low values 0.991 | S. cerevisiae deletion strains, locus YMR263W, strain SAP30, hits give low values 0.993 | S. cerevisiae deletion strains, locus YMR307W, strain GAS1, hits give low values 0.935 | S. cerevisiae deletion strains, locus YNL067W, strain RPL9B, hits give low values 0.999 | S. cerevisiae deletion strains, locus YNL071W, strain lat1, hits give low values 0.991 | S. cerevisiae deletion strains, locus YNL128W, strain TEP1, hits give low values 0.953 | S. cerevisiae deletion strains, locus YNL153C, strain GIM3, hits give low values 1.01 | S. cerevisiae deletion strains, locus YNL175C, strain NOP13, hits give low values 0.994 | S. cerevisiae deletion strains, locus YNL183C, strain NPR1, hits give low values 0.945 | S. cerevisiae deletion strains, locus YNL197C, strain WHI3, hits give low values 0.993 | S. cerevisiae deletion strains, locus YNL209W, strain ssb2, hits give low values 0.984 | S. cerevisiae deletion strains, locus YNL224C, strain SQS1, hits give low values 1.01 | S. cerevisiae deletion strains, locus YNL233W, strain BNI4, hits give low values 0.998 | S. cerevisiae deletion strains, locus YNL248C, strain rpa49, hits give low values 1 | S. cerevisiae deletion strains, locus YNL250W, strain rad50, hits give low values 0.98 | S. cerevisiae deletion strains, locus YNL271C, strain bni1, hits give low values 0.987 | S. cerevisiae deletion strains, locus YNL298W, strain CLA4, hits give low values 0.996 | S. cerevisiae deletion strains, locus YNL307C, strain MCK1, hits give low values 0.999 | S. cerevisiae deletion strains, locus YNL322C, strain KRE1 (second series), hits give low values 0.98 | S. cerevisiae deletion strains, locus YNL322C, strain KRE1, hits give low values 0.989 and 0.993 | S. cerevisiae deletion strains, locus YNR049C, strain mso1, hits give low values 0.972 | S. cerevisiae deletion strains, locus YNR052C, strain pop2, hits give low values 0.98 | S. cerevisiae deletion strains, locus YOL006C, strain TOP1, hits give low values 1.02 | S. cerevisiae deletion strains, locus YOL012C, strain htz1 0.984 | S. cerevisiae deletion strains, locus YOL147C, strain pex11, hits give low values 0.987 | S. cerevisiae deletion strains, locus YOR001W, strain rrp6, hits give low values 1.02 | S. cerevisiae deletion strains, locus YOR061W, strain CKA2, hits give low values 0.964 | S. cerevisiae deletion strains, locus YOR069W, strain VPS5, hits give low values 0.987 | S. cerevisiae deletion strains, locus YOR070C, strain gyp1, hits give low values 0.996 | S. cerevisiae deletion strains, locus YOR080W, strain dia2, hits give low values 0.984 | S. cerevisiae deletion strains, locus YOR083W, strain WHI5 (second series), hits give low values 1.01 | S. cerevisiae deletion strains, locus YOR083W, strain WHI5, hits give low values 0.974 | S. cerevisiae deletion strains, locus YOR106W, strain vam3, hits give low values 0.944 | S. cerevisiae deletion strains, locus YOR136W, strain idh2, hits give low values 0.988 | S. cerevisiae deletion strains, locus YOR144C, strain elg1, hits give low values 0.988 | S. cerevisiae deletion strains, locus YOR184W, strain ser1, hits give low values 1 | S. cerevisiae deletion strains, locus YOR231W, strain MKK1, hits give low values 1.02 | S. cerevisiae deletion strains, locus YOR265W, strain rbl2, hits give low values 0.989 | S. cerevisiae deletion strains, locus YOR270C, strain vph1, hits give low values 0.979 | S. cerevisiae deletion strains, locus YOR290C, strain snf2, hits give low values 0.896 | S. cerevisiae deletion strains, locus YOR316C, strain cot1, hits give low values 0.993 | S. cerevisiae deletion strains, locus YPL051W, strain arl3, hits give low values 1 | S. cerevisiae deletion strains, locus YPL055C, strain LGE1, hits give low values 0.988 and 0.98 | S. cerevisiae deletion strains, locus YPL078C, strain atp4, hits give low values 0.968 | S. cerevisiae deletion strains, locus YPL106C, strain sse1, hits give low values 0.948 | S. cerevisiae deletion strains, locus YPL240C, strain hsp82, hits give low values 0.981 | S. cerevisiae deletion strains, locus YPL241C, strain CIN2, hits give low values 0.976 | S. cerevisiae deletion strains, locus YPL256C, strain CLN2, hits give low values 0.993 | S. cerevisiae deletion strains, locus YPR119W, strain clb2, hits give low values 0.982 | S. cerevisiae deletion strains, locus YPR141C, strain kar3, hits give low values 0.974 | S. cerevisiae deletion strains, locus YPR163C, strain tif3, hits give low values 0.993 | S. cerevisiae deletion strains, locus YPR167C, strain met16, hits give low values 0.995 | S. cerevisiae deletion strains, strain wtn01, hits give low values 1.04 | S. cerevisiae strains, strain wild type, hits give low values 0.992
